The nature of assay [1]: E. coli DRC41 culture turbidity changes, primary screen, E. coli filamentation inducer project, strain DRC41, OD650, 48 h (AID 1152).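 Further: E. coli MC1000 strain DRC41 lacking acrAB efflux pump and sulA.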 The following applies: E. coli DRC41 (acrAB sulA), higher = more signal, called active from +8 up or from −8 down.
Assay [2] is described as follows: small-molecule binders of probe aLefty1, primary screen, biochemical, small-molecule microarray, 635/667 nm fluorescence (AID 1153).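 Further: score merges spot fluorescence with signal-to-noise ratio from the scanned slide images.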 The following applies: higher = more signal.
A short description of assay [3]: PSAC antagonists in infected red cells, primary screen, cell-based, P. falciparum Indochina, OD700, 1 h (AID 1154). The following applies: P. falciparum Indochina infected RBC osmotic lysis, higher = more signal, called active from +8 up or from −8 down.
Assay [4] is described as follows: PSAC antagonists in infected red cells, primary screen, cell-based, P. falciparum Indochina, OD700, 2 h (AID 1155).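 Further: lysis reports solute entry through the parasite surface anion channel PSAC; channel blockers reduce lysis of infected cells.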 The following applies: P. falciparum Indochina infected erythrocytes, osmotic lysis OD700; higher = more signal, called active from +8 up or from −8 down.
The nature of assay [5]: osmotic lysis modulators in infected erythrocytes, primary screen, PSAC antagonist project, cell-based, P. falciparum Indochina, OD700, 3 h (AID 1156). The conditions noted are these: higher = more signal, called active from +8 up or from −8 down.
The nature of assay [6]: PSAC antagonists in infected red cells, primary screen, cell-based, P. falciparum Indochina, OD700, 18 h (AID 1157). The following applies: P. falciparum Indochina infected erythrocytes, osmotic lysis OD700, 18 h; higher = more signal, called active from +8 up or from −8 down.
A short description of assay [7]: modulators of S6 phosphorylation in cells, primary screen, cell-based, A549, cytoblot, luminescence, serum-stimulated (AID 1158).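 Further: serum-stimulated A549 lung adenocarcinoma cells; signal is phosphorylated S6 detected by cytoblot immunostaining with HRP secondary.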 The following applies: A549 phospho-S6 cytoblot, 5 h, higher = more signal.
The target in assay [8] is NADPH oxidase 2 (Homo sapiens) (UniProt P04839). Description: NOX2-dependent H2O2 signal modulators, primary screen, NOX inhibitor project, cell-based, HEK293-NOX2, PMA-stimulated, Amplex Red fluorescence (AID 1159). Further: test concentration not given here. The following applies: 45 min, higher = more signal, called active from +8 up or from −8 down.
Chain of NADPH oxidase 2 (Homo sapiens) (P04839 whole entry, looked up): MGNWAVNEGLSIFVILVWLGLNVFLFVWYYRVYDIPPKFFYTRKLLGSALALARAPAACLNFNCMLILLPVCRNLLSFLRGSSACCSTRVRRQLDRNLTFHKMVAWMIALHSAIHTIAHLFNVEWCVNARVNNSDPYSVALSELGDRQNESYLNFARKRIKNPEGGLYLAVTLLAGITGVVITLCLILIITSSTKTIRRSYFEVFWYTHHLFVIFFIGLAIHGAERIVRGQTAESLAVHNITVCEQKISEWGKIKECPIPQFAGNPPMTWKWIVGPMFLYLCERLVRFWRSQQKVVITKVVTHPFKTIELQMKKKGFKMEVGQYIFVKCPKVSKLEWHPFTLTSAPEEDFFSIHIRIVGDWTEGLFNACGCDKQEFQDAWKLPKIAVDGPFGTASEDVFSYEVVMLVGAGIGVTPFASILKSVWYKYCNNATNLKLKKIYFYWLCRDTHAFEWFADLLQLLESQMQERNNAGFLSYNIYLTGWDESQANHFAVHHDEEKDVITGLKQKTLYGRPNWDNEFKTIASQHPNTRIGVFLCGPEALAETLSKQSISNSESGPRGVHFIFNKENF
In assay [9] the target is NADPH oxidase 4 (Homo sapiens) (UniProt Q9NPH5). Description: NOX4-dependent H2O2 signal modulators, primary screen, NOX inhibitor project, cell-based, HEK293-NOX4, tetracycline-induced, Amplex Red fluorescence (AID 1160). The following applies: 45 min, higher = more signal, called active from +8 up or from −8 down.
Chain of NADPH oxidase 4 (Homo sapiens) (Q9NPH5 whole entry, looked up): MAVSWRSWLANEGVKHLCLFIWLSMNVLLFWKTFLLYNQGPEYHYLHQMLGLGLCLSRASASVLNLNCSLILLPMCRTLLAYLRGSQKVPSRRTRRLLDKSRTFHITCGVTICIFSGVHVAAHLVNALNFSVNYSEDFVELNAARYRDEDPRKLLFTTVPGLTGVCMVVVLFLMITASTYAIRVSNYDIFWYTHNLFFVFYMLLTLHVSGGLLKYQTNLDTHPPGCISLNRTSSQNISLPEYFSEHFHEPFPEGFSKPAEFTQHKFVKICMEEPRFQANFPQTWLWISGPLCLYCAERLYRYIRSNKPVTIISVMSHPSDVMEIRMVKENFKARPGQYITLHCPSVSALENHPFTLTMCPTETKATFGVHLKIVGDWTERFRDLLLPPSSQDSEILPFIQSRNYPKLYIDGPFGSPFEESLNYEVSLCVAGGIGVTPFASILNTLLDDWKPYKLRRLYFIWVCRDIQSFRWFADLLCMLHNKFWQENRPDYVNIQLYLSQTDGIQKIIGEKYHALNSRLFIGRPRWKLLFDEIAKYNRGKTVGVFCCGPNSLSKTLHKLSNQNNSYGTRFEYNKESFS
Assay [10] has as its target NADPH oxidase 5 (Homo sapiens) (UniProt Q96PH1). Description: NOX5-dependent H2O2 signal modulators, primary screen, NOX inhibitor project, cell-based, HEK293-NOX5, Amplex Red fluorescence (AID 1161). The conditions noted are these: HEK293-NOX5, ionomycin, 45 min, higher = more signal.
Assay [11] in a line: A549 cell viability effects, profiling panel, calcein-AM fluorescence, 48 h, basal (AID 1162). Further: test concentration not given here. The conditions noted are these: higher = more signal.
A short description of assay [12]: adipocyte viability effects, profiling panel, cell-based, 3T3-L1 adipocytes, calcein-AM fluorescence, 48 h, basal (AID 1163). Further: test concentration not given here. The conditions noted are these: 3T3-L1 adipocytes viability, higher = more signal.
Assay [13] can be described thus: HepG2 cell viability effects, profiling panel, calcein-AM fluorescence, 48 h, basal (AID 1164). Further: test concentration not given here. The conditions noted are these: higher = more signal.
Assay [14] is described as follows: MM1S cell viability effects, profiling panel, calcein-AM fluorescence, 48 h, basal (AID 1165).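 Further: viability of MM1S multiple myeloma cells under basal unstimulated conditions; test concentration not given here.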 The conditions noted are these: higher = more signal.
Assay [15] in a line: basal RPMI8226 viability, no added stimulus, profiling panel, cell-based, calcein-AM fluorescence, 48 h, PK04 Diversity Set (AID 1166).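 Further: cells grown under basal conditions without added stimulus; test concentration not given here.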 The conditions noted are these: RPMI8226 myeloma viability, higher = more signal.
The nature of assay [16]: basal HepG2 mitochondrial membrane potential changes, profiling panel, cell-based, JC-1 fluorescence, 24 h, 100 nL compound (AID 1167). Further: test concentration not given here. The following applies: higher = more signal.
Assay [17] can be described thus: basal 3T3-L1 adipocyte mitochondrial potential changes, profiling panel, cell-based, JC-1 fluorescence, 3T3-L1 adipocytes, 24 h, 100 nL compound (AID 1168). Further: test concentration not given here. The conditions noted are these: JC-1 mitochondrial fluorescence, higher = more signal, called active from +8 up or from −8 down.
Assay [18] is described as follows: basal RPMI8226 mitochondrial membrane potential changes, profiling panel, cell-based, JC-1 fluorescence, 24 h, 100 nL compound (AID 1169). Further: test concentration not given here. The conditions noted are these: RPMI8226 myeloma, JC-1 mitochondrial potential fluorescence, higher = more signal.
Assay [19] can be described thus: basal MM1S mitochondrial membrane potential changes, profiling panel, cell-based, JC-1 fluorescence, 24 h, 100 nL compound (AID 1170). Further: test concentration not given here. The conditions noted are these: higher = more signal.
Assay [20] in a line: A549 lung cancer cell viability effects, profiling panel, resazurin fluorescence, 24 h, PK04 Diversity Set (AID 1171). Further: test concentration not given here. The following applies: higher = more signal, called active from +8 up or from −8 down. In general terms: Resazurin is reduced to fluorescent resorufin, in cell work by metabolically active cells.

Calls of active or inactive are those of the source.

Our source for the z-score and composite z-score values is PubChem BioAssay.

Chain of NADPH oxidase 5 (Homo sapiens) (Q96PH1 whole entry, looked up): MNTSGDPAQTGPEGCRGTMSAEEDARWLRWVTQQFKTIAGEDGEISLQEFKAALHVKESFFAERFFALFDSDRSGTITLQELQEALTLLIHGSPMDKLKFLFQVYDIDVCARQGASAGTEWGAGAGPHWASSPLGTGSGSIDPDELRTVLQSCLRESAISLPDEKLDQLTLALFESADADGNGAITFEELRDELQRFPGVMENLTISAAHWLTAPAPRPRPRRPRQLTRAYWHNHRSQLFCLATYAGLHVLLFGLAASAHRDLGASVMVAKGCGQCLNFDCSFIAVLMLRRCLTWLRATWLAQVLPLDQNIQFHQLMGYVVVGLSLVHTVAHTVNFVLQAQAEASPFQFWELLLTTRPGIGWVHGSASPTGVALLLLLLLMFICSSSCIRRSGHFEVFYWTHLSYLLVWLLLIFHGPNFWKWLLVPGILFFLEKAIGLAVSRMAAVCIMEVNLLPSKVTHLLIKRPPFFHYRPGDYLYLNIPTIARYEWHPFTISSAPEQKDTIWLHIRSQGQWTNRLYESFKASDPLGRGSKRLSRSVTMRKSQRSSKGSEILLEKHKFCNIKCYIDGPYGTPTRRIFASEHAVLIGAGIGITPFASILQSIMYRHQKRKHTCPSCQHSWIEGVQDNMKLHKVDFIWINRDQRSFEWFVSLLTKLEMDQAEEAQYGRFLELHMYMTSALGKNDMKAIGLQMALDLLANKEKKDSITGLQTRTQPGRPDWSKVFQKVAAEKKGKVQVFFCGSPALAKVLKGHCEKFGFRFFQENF

Consider `CCOc1cc(C(O)C2C=CC3C(=O)NC(=O)C3N2Nc2ccccn2)ccc1O` (stereo not given), for which the z-score is -1.17 (inactive) in [1]; -0.251 (inactive) in assay [3]; 0.519 (inactive) in assay [4]; -0.195 (inactive) in assay [5]; 0.828 (inactive) in [6]; -1.27 in assay [7]. The z-score is -1.35 (inactive) in assay [8]; -3.69 (inactive) in [9]; -1.57 in assay [10]; -0.773 in assay [11]; -1.5 in [12]; -0.506 in assay [13]. Also, the z-score is -0.369 in [14]; -0.328 in assay [15]; -1.87 in assay [16]; -0.892 (inactive) in assay [17]; -0.0441 in [18]; 0.157 in assay [19]. In addition, the z-score in assay [20] is -0.923 (inactive). Further, the composite z-score in [2] stood at 0.0253.

On to `COc1ccc(C#Cc2ccc3c(c2)[C@]2(C(=O)N3)[C@H](c3ccc(OCCO)cc3)N3[C@H](c4ccccc4)[C@H](c4ccccc4)OC(=O)[C@H]3[C@@H]2C(=O)N2CCN(c3ncccn3)CC2)cc1`, for which the z-score was 2.34 (inactive) in assay [1]; 3.2 (inactive) in [3]; 0.964 (inactive) in [4]; -1.48 (inactive) in [5]; -0.856 (inactive) in assay [6]; 0.379 in [7]. Further, the z-score is 1.15 (inactive) in assay [8]; 0.706 (inactive) in [9]; 1.34 in assay [10]; -0.446 in assay [11]; 1.15 in assay [12]; -0.646 in assay [13]. For the same compound, the z-score in assay [14] is 0.496; in assay [15], -0.106; in [16], -0.851; in assay [17], 4.27 (inactive); in [18], -0.507; in assay [19], -0.816. Further, the z-score in assay [20] is 1.32 (inactive). Moreover, the composite z-score in assay [2] is 0.0436.

Consider `C=CC[C@@]1(C(=O)NCC(O)CO)N=C(c2ccc(OCCCO)cc2)O[C@@H]1c1ccccc1` (stereo not given in full), for which the z-score in assay [1] is 0.529 (inactive); in assay [3] it was 22.6 (active); in assay [4], 4.36 (inactive); in assay [5], 1.12 (inactive); in assay [6] it was 0.394 (inactive); in assay [7], -0.0453. The z-score in [8] is 0.325 (inactive); in assay [9], 1.02 (inactive); in [10], 1.69; in assay [11], 0.183; in [12], 1.07; in [13] it was -0.412. Besides, the z-score was 0.281 in [14]; -0.561 in assay [15]; -0.152 in [16]; 0.622 (inactive) in [17]; 0.49 in [18]; 1.18 in assay [19]. Further, the z-score in [20] was 0.295 (inactive). Besides, in [2], the composite z-score is 0.366.

As to `CC(=O)NCCCC[C@@H]1NC(=O)[C@H]2C[C@@H](C(=O)NCCCCCN)[C@@H](c3cccc(OCCO)c3)N2C1=O`, the z-score is 2.39 (inactive) in assay [1]; 1.15 (inactive) in assay [3]; -1.08 (inactive) in assay [4]; 1.9 (inactive) in assay [5]; -1.98 (inactive) in assay [6]; 1.36 in [7]. Besides, the z-score in assay [8] is 0.0821 (inactive); in assay [9], 0.793 (inactive); in [10] it was 0.875; in assay [11] it was -0.0064; in assay [12] it was 0.352; in assay [13], 0.491. In addition, the z-score was 0.701 in assay [14]; 0.948 in [15]; 0.0469 in assay [16]; 0.408 (inactive) in [17]; -0.38 in assay [18]; 0.155 in assay [19]. Moreover, the z-score in [20] was 1.1 (inactive). In [2], this compound yielded a composite z-score of 0.262.

Regarding `COC(=O)C(CC#Cc1ccc2c(c1)[C@]1(C(=O)N2)[C@H](c2ccc(O)cc2)N2[C@H](c3ccccc3)[C@H](c3ccccc3)OC(=O)[C@H]2[C@@H]1C(N)=O)C(=O)OC`, the z-score is 2.05 (inactive) in assay [1]; 1.09 (inactive) in [3]; 1.58 (inactive) in assay [4]; 0.6 (inactive) in assay [5]; 1.3 (inactive) in [6]; 1.39 in assay [7]. The z-score is 0.222 (inactive) in assay [8]; 0.356 (inactive) in assay [9]; -0.453 in assay [10]; 1.43 in assay [11]; -0.0866 in assay [12]; 0.188 in assay [13]. Besides, the z-score in [14] was 0.244; in [15], 0.728; in assay [16], 1.44; in assay [17], 0.673 (inactive); in assay [18] it was -0.846; in [19], -0.0448. Besides, the z-score in [20] was 1.42 (inactive). In addition, the composite z-score in assay [2] is -0.216.

With `CC(C)[Si](C#C[Si](C(C)C)(C(C)C)C(C)C)(O[C@H](C)c1cn(Cc2cccc(Cl)c2)nn1)C(C)C`, the z-score in assay [1] was 2.58 (inactive); in [3] it was 1.23 (inactive); in assay [4] it was 0.881 (inactive); in assay [5], -0.125 (inactive); in [6], 0.702 (inactive); in [7], 0.712. For the same compound, the z-score in [8] is 0.501 (inactive); in assay [9] it was 0.312 (inactive); in assay [10], -0.162; in assay [11] it was 1.85; in assay [12], -0.667; in assay [13], 1.12. Besides, the z-score in assay [14] was 0.673; in assay [15], 0.133; in [16] it was 1.37; in assay [17], 0.159 (inactive); in [18], -0.0288; in assay [19], 0.238. In [20], the z-score was 1.15 (inactive). Besides, in assay [2], the composite z-score was -0.195.

Turning to `C=C[C@H](C)[C@H](OC(=O)Nc1ccc(SC)cc1)c1ccc(O)c2ccccc12`, the z-score in [1] is -1.61 (inactive); in assay [3], 28.9 (active); in assay [4] it was 10.2 (active); in assay [5] it was 2.13 (inactive); in [6], 0.867 (inactive); in assay [7], 0.451. Besides, the z-score in assay [8] was -5.46 (inactive); in [9] it was -0.825 (inactive); in assay [10] it was 1.76; in assay [11], -0.561; in assay [12], -0.557; in assay [13], -1.51. Further, the z-score is -2.74 in [14]; -3.78 in assay [15]; -3.16 in [16]; -0.818 (inactive) in assay [17]; -0.939 in [18]; -1.51 in assay [19]. Further, the z-score in assay [20] is -1.12 (inactive). For the same compound, the composite z-score in [2] is -1.01.

In the case of `O=C1N(CCS(=O)(=O)c2ccccc2)Cc2ccccc2C[C@@]12COC(c1ccc(OCCCO)cc1)=N2`, the z-score is -2.34 (inactive) in assay [1]; 25.9 (active) in assay [3]; 15.1 (active) in assay [4]; 4.23 (inactive) in [5]; 2.14 (inactive) in assay [6]; -0.0579 in assay [7]. The z-score in assay [8] was -5.26 (inactive); in assay [9], -0.159 (inactive); in assay [10] it was -3.16; in [11] it was -0.696; in [12] it was 0.643; in assay [13], 1.13. Moreover, the z-score is -2.84 in [14]; -1.53 in assay [15]; -1.08 in assay [16]; 0.0146 (inactive) in assay [17]; -1.03 in assay [18]; -2.13 in assay [19]. Besides, the z-score in [20] was -3.42 (inactive). The composite z-score in assay [2] was determined as 0.153.

Turning to `NC(=O)[C@@H]1[C@H]2C(=O)O[C@H](c3ccccc3)[C@H](c3ccccc3)N2[C@H](c2ccccc2OCCO)[C@@]12C(=O)Nc1ccc(C#CCCO)cc12`, the z-score in [1] is 1.41 (inactive); in [3] it was 14.3 (active); in assay [4], 0.966 (inactive); in assay [5], -2.23 (inactive); in assay [6], -1.18 (inactive); in assay [7], 1.02. Besides, the z-score is 2.03 (inactive) in assay [8]; 1.18 (inactive) in assay [9]; 1.02 in assay [10]; 0.888 in assay [11]; 1.27 in assay [12]; 0.133 in [13]. For the same compound, the z-score is 0.448 in assay [14]; -3.68 in [15]; -0.945 in assay [16]; 0.783 (inactive) in assay [17]; -1.11 in assay [18]; 0.068 in assay [19]. Also, the z-score in [20] was 0.461 (inactive). This compound also returned a composite z-score in assay [2] of -0.0464.
